Measurements published in paper PMC5540273 (PLoS ONE, 2017).

Legend:
Conditions in all cases: concentration: 1 μM, replicates: in singlicate; n = 1
[1] = tested on: PAK3
[2] = tested on: PAK4
[3] = tested on: PAK6
[4] = tested on: PAK7
[5] = tested on: T1, PCTK1
T1 construct: gene CDK16

[6] = tested on: T2, PCTK2
T2 construct: gene CDK17

[7] = tested on: T3, PCTK3
T3 construct: gene CDK18

[8] = tested on: PDGFRA
[9] = tested on: PDGFRB
[10] = tested on: PDPK1
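Further: KINOMEscan kinase panel screen.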

SMILES	%Inh [1]	%Inh [2]	%Inh [3]	%Inh [4]	%Inh [5]	%Inh [6]	%Inh [7]	%Inh [8]	%Inh [9]	%Inh [10]
CS(=O)(=O)CCNCc1nc(-c2ccc3ncnc(Nc4ccc(OCc5ccccc5)c(Cl)c4)c3c2)cs1.Cl [GW582764]	24%	0%	0%	0%	6%	0%	17%	0%	8%	0%
COc1ccc(Nc2nccc(NCCNC(=O)Nc3cc(C)ccc3C)n2)cc1 [GSK1379899]	22%	0%	0%	0%	2%	0%	2%	0%	5%	0%
CNC(=O)c1ccc(C)c(-n2c(C)cc(OCc3ccc(F)cc3F)c(Br)c2=O)c1	0%	0%	0%	0%	0%	0%	0%	0%	0%	0%
CSc1ccc(-c2nc3n(c2-c2ccncc2)CCC3)cc1 [SKF-105561]	0%	0%	0%	0%	3%	5%	0%	28%	0%	0%
COc1cccc(CNC(=O)NC2CCN(c3ccnc(Nc4ccc(F)cc4)n3)C2)c1 (stereo not drawn) [GSK1379723]	38%	0%	0%	0%	10%	0%	14%	7%	15%	0%
CC(C)c1ccc(O)cc1Nc1ccnc2ccc(C(F)(F)F)cc12 [GW482059]	0%	0%	0%	0%	2%	0%	0%	3%	10%	18%
O=C1NC(=O)C(c2ccc(Cl)cc2)=C1Nc1cccc(Cl)c1 [SB-317651]	14%	18%	0%	0%	0%	15%	12%	9%	0%	0%
CC[C@@H]1CO[C@H](C(=O)Nc2ccccc2)CN1c1cc(-c2ccc3c(N)n[nH]c3c2)nc(NC)n1 [GSK2376236]	0%	0%	3%	7%	3%	11%	0%	0%	20%	94.6%
CN1c2ccc(-c3ccc(C(N)=O)cc3)cc2-c2[nH]ncc2S1(=O)=O	0%	5%	0%	0%	0%	0%	0%	0%	0%	21%
Cn1cncc1-c1cc2c(Nc3ccc(OCc4ccccc4)cc3)ncnc2cn1 [GW281179]	0%	0%	0%	0%	11%	0%	21%	0%	16%	0%
Cc1cnc(N)c(/C=C/c2cncc(C(=O)NCCc3ccc(Cl)cc3Cl)c2)c1.Cl [GSK190937]	0%	0%	0%	7%	1%	0%	0%	96.4%	98.8%	0%
Cc1ccccc1Cn1ccn2c(=O)cc(N3CCOCC3)nc12 [GSK2269905]	0%	0%	0%	0%	1%	0%	0%	0%	13%	0%
O=c1cc(N2CCOCC2)nc2n(Cc3cccc(Cl)c3Cl)c3ccccc3n12 [GSK2299009]	42%	0%	21%	12%	8%	8%	20%	0%	51%	0%
COc1cc2ncnc(Nc3cccc(Br)c3)c2cc1OC.Cl [GI230329]	0%	0%	0%	12%	0%	0%	2%	0%	16%	11%
CS(=O)(=O)CCNCc1nc(-c2ccc3ncnc(Nc4ccc5c(cnn5Cc5ccccc5)c4)c3c2)cs1.Cl.Cl [GW569716]	22%	0%	0%	0%	0%	0%	16%	0%	10%	0%
Cc1ccc(NC(=O)Nc2ccc(Cl)c(C(F)(F)F)c2)cc1-c1ccc(C(=O)Nc2ccncc2)cc1 [GSK1398470]	22%	0%	0%	2%	0%	6%	14%	19%	97.5%	26%
Cc1cccc2c(-c3ccncn3)c(-c3ccc(F)cc3)nn12 [GW515532]	29%	0%	0%	3%	0%	0%	0%	0%	10%	17%
Nc1cccc(-c2ccc3c(N)n[nH]c3c2)n1 [GSK2192730]	0%	0%	8%	7%	4%	20%	3%	2%	18%	0%
COC(=O)C(Cc1ccccc1)NC(=O)NC1CCN(c2ccnc(Nc3ccc(F)cc3)n2)C1 (stereo not drawn) [GSK1379714]	16%	0%	0%	7%	5%	9%	0%	7%	23%	4%
CNCc1ccc2nc(NC(=O)c3ccc(C(C)(C)C)cc3)cn2c1	4%	4%	0%	0%	41%	3%	0%	73%	74%	3%
Fc1ccc(-c2nc[nH]c2-c2ccncc2)cc1 [SB-217360]	0%	13%	2%	0%	0%	0%	0%	0%	0%	0%
